Values without a mark were called inactive. Records with an inconclusive call do not appear. Activity calls are given as the source filed them. Unless noted, calls come from the whole dose curve; as a rule, active = well fitted curve in the direction sought with a large enough effect in the repeat runs; inconclusive = weak or mixed curves; inactive = no such curve, though single readings can be large; an effect the other way counts as inactive or inconclusive.

Assay [1] in a line: qHTS assay to identify small molecule antagonists of the estrogen related receptor (ERR) signaling pathway from Tox21 library - cell viability counter screen (AID 1224834). Note: nearly all actives have a fitted effect of over 30% in size. In a few lines: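 ERR reporter cells were plated 6 h before compound addition, then exposed to test compounds in DMSO for 17.5 h at 37 C. Viability was read as CellTiter-Fluor fluorescence after a 30-minute incubation at 37 C.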
(In general: qHTS replaces the single test concentration by a dilution series.)

For assay [2], the target named is Luciferin 4-monooxygenase (Photinus pyralis) (UniProt P08659). The experiment in a line: qHTS assay to identify small molecule inhibitors of firefly luciferase (AID 1224835). Note: nearly all actives have a fitted effect of over 25% in size. Note: potency is the fitted concentration of half-maximal effect. In a few lines: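 Biochemical qHTS: compounds run as interplate titrations against purified firefly enzyme, with D-luciferin and ATP each at its KM concentration. Light output recorded by CCD imaging.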
Luciferin 4-monooxygenase (Photinus pyralis), sequence (P08659 whole entry, looked up): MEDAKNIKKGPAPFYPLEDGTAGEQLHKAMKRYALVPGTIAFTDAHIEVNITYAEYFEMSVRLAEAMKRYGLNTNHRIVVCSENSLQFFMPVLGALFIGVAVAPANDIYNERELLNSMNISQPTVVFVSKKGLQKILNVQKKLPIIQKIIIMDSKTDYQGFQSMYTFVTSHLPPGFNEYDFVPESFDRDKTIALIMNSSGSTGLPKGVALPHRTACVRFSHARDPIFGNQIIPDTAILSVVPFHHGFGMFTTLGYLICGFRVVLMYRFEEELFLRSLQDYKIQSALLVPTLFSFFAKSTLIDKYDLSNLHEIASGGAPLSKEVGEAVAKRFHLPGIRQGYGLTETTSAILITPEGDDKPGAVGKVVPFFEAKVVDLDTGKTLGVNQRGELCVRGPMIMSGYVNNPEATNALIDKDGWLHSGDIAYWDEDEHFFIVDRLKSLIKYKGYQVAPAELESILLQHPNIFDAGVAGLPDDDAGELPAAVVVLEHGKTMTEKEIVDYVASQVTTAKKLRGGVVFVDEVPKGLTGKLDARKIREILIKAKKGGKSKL

The nature of assay [3]: qHTS assay to identify small molecule agonists of the constitutive androstane receptor (CAR) signaling pathway - cell viability counter screen (AID 1224836). Note: series mostly up to about 92 µM; nearly all actives have a fitted effect of over 45% in size. In a few lines: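 Cells were seeded and incubated 4 hrs. Compounds were added across 15 concentrations together with PK11195 at 0.75 uM final. Plates were incubated 23 hrs at 37 C. CellTiter-Fluor was added and fluorescence measured.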

The nature of assay [4]: qHTS assay to identify small molecule antagonists of the constitutive androstane receptor (CAR) signaling pathway - cell viability counter screen (AID 1224837). Note: series mostly up to about 92 µM; nearly all actives have a fitted effect of over 45% in size. In outline: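 HepG2 cells stably expressing hCAR and a CYP2B6-2.2kb reporter were plated and pre-incubated 4 hr at 37 C/5% CO2, then given compounds at 15 concentrations plus 50 nM CITCO (final). After 23 hr, viability was read by CellTiter-Fluor fluorescence.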

Assay [5] concerns the target Nuclear receptor subfamily 1 group I member 3 (Homo sapiens) (UniProt Q14994). The experiment in a line: qHTS assay to identify small molecule antagonists of the constitutive androstane receptor (CAR) signaling pathway (AID 1224838). Note: nearly all actives have a fitted effect of over 40% in size. In a few lines: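 HepG2 cells stably co-transfected with hCAR and a CYP2B6-2.2kb luciferase reporter were seeded 4 h before compound addition at 15 concentrations. Cells were stimulated with 50 nM CITCO (final) for 24 h at 37 C; luciferase luminescence was then read.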

The target is the same in assay [6]. The experiment in a line: qHTS assay to identify small molecule agonists of the constitutive androstane receptor (CAR) signaling pathway (AID 1224839). For activation: series mostly up to about 92 µM. Note: nearly all actives have a fitted effect of over 15% in size. Note: potency is the fitted concentration of half-maximal effect. In outline:
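Cells were plated and incubated 4 hrs, then dosed with compounds at 15 concentrations. PK11195 was added to 0.75 uM final. After 24 hrs at 37 C, luciferase luminescence was measured.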

A short description of assay [7]: qHTS assay to identify small molecule antagonists of the estrogen related receptor signaling pathway with the pleiotropic PPARgamma coactivator (PGC) from Tox21 10K library - cell viability counter screen (AID 1224840; active = well fitted cell-killing curve with a large enough effect in the repeat runs, not every such curve was filed as active; note: nearly all actives have a fitted effect of over 40% in size). In a few lines: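 PGC/ERR cells were seeded at 2,000 cells/well and left 6 hours at 37 C/5% CO2 before pin-tool addition of compounds in DMSO. After 17.5 hours at 37 C, CellTiter-Fluor was added and fluorescence read 30 minutes later.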

Assay [8] in a line: qHTS assay to identify small molecule agonists of the hypoxia (HIF-1) signaling pathway - cell viability counter screen (AID 1224844; calls by dose curve; note: nearly all actives have a fitted effect of over 50% in size). In outline: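 HRE-bla ME-180 cells in medium with 0.5% dialyzed FBS were preincubated 5 hrs at 37C, exposed to compounds for 17 hrs, then viability was read as CellTiter-Glo luminescence after 30 min at room temperature, in the reporter wells.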

Assay [9] can be described thus: qHTS assay to identify small molecule agonists of H2AX (AID 1224845; active = well fitted activation curve with a large enough effect in the signal ratio in the repeat runs, not every such curve was filed as active; the % refers to the signal ratio). In a few lines:
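Wild-type CHO-K1 cells, plated overnight, exposed 3hr at 37C to 15 concentrations (0.76% DMSO final). Lysed, then HTRF anti-pH2AX (S139) cryptate and anti-H2AX-d2 antibodies, 24 hr room temperature; 665/620 nm emission read.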

Assay [10] is described as follows: qHTS assay to identify small molecule agonists of the hypoxia (HIF-1) signaling pathway (AID 1224846; active = well fitted activation curve with a large enough effect in the signal ratio in the repeat runs, not every such curve was filed as active; the % refers to the signal ratio). In outline:
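HRE-bla ME-180 cells (beta-lactamase reporter under hypoxia response element) were plated at 2,000 cells/well in medium with 0.5% dialyzed FBS, rested 5 hrs, then given compounds in DMSO for 17 hrs at 37C, 5% CO2. Reporter induction was read with CCF4-AM FRET substrate.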

A short description of assay [11]: qHTS assay to identify small molecule agonists of H2AX - cell viability counter screen (AID 1224847; calls by dose curve; note: top concentration of the series differs between compounds; nearly all actives have a fitted effect of over 30% in size). In a few lines:
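Cytotoxicity counter screen in wild-type CHO-K1 cells: a 3 hr compound treatment at 37C across 15 concentrations, followed by CellTiter-Glo luminescence to gauge viable cells.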

The nature of assay [12]: qHTS RealTime-Glo MT Cell Viability Assay in HepG2 cells - 24 hour (AID 1224867). Note: nearly all actives have a fitted effect of over 50% in size. In outline: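 Compound treatment began 5 h after plating HepG2 cells (600/well) with NanoLuc luciferase and prosubstrate. Plates stayed at 37 C for 40 h; luminescence was captured at six time points, 0 h through 40 h.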
Assay [13] in a line: qHTS RealTime-Glo MT Cell Viability Assay in HEK293 cells - 32 hour (AID 1224868). Note: top concentration of the series differs between compounds; nearly all actives have a fitted effect of over 50% in size. In a few lines: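 Quantitative high-throughput screen of the Tox21 10K library in HEK293: cells and RealTime-Glo reagents plated together, compound added at 5 h, luminescence monitored through 40 h at 37 C.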
Assay [14] in a line: A CellTox Green Cytotoxicity Assay to monitor cytotoxicity in HEK293 cells - 0 hour (AID 1224869). Note: nearly all actives have a fitted effect of over 50% in size. In a few lines: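 HEK293 cells premixed with CellTox Green dye were seeded at 600 cells/well and left 5 h at 37 C/5% CO2 before pin transfer of 23 nL compound in DMSO. Fluorescence from dye bound to dead-cell DNA was read during 40 h treatment.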
The nature of assay [15]: qHTS RealTime-Glo MT Cell Viability Assay in HepG2 cells - 40 hour (AID 1224870). Note: nearly all actives have a fitted effect of over 50% in size. In a few lines:
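HepG2 cells (600/well) mixed with RealTime-Glo MT reagent, settled 5 h at 37 C/5% CO2 before compound addition. Nonlytic NanoLuc luminescence from viable-cell prosubstrate reduction read repeatedly during 40 h treatment at 37 C.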

Assay [16] addresses Thyrotropin receptor (Homo sapiens) (UniProt P16473). The experiment in a line: qHTS assay to identify small molecule agonists of the thyroid stimulating hormone receptor (TSHR) signaling pathway (AID 1224843; calls by dose curve; note: nearly all actives have a fitted effect of over 45% in size). In a few lines: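 TSHR-HEK293 cells in agonist mode, 30 min room-temperature step, then cAMP measured by competitive HTRF (cAMP-d2 with anti-cAMP cryptate) after 1 h at room temperature. Tested at 15 concentrations in triplicate.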

Thyrotropin receptor (Homo sapiens), sequence (P16473 whole entry, looked up): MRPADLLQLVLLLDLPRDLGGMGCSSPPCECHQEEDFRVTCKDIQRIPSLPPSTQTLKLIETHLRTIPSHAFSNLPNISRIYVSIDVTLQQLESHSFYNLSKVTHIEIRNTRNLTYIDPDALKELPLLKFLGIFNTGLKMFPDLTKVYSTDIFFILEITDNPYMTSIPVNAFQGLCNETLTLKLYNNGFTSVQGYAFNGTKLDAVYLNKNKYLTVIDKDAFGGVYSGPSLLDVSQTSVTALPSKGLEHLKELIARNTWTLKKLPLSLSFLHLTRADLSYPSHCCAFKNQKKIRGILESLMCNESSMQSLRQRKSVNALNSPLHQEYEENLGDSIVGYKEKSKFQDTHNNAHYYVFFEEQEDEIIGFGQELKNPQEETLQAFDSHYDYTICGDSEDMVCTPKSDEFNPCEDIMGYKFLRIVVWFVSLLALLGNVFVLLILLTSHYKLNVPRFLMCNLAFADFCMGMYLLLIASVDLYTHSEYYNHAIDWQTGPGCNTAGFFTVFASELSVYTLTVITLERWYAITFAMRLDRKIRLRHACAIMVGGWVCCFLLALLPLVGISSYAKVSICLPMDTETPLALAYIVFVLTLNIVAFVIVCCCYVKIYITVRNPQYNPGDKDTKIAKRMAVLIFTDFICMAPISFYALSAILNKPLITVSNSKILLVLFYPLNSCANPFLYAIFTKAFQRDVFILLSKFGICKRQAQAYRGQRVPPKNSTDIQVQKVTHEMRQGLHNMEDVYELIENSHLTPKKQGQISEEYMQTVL
Nuclear receptor subfamily 1 group I member 3 (Homo sapiens), sequence (Q14994 whole entry, looked up): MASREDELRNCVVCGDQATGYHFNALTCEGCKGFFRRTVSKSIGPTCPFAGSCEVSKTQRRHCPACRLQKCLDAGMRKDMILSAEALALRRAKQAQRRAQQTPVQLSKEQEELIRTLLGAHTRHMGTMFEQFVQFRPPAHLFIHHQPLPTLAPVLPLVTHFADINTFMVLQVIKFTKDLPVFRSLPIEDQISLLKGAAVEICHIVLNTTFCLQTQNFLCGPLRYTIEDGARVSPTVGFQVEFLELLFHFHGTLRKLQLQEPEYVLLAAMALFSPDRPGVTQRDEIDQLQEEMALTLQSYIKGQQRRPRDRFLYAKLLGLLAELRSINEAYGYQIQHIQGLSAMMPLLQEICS

With `Cc1c(N)cccc1N`, the Potency entry in [1], in assay [2], in assay [3], in [4], in assay [5] and in assay [6] was “inactive” throughout. For the same molecule, the Potency entry in assay [7], in assay [8], in [9], in [11], in assay [12] and in assay [13] was “inactive” throughout. The Potency result in assay [14] and in assay [15] was “inactive” throughout. The molecule was classed as inactive in assay [10].

`Cc1cc2nc(N)sc2cc1C`: the Potency result in assay [1], in assay [3], in assay [4], in assay [5], in [7] and in assay [8] was “inactive” throughout. Moreover, the Potency result in [9], in [12], in assay [13], in [14] and in [15] was “inactive” each time. Besides, the Potency is 5.69 µM (active) in assay [2] and 2.19 µM (active) in assay [6]. Further, the molecule was called inactive in assay [10].

As to `CC(C)CC(=O)OCc1ccccc1`, the Potency result in [1], in [2], in assay [3], in [4], in assay [5] and in assay [6] was “inactive” throughout. In addition, the Potency result in [7], in [8], in assay [9], in [11], in assay [12] and in assay [13] was “inactive” in each case. The Potency entry in assay [14] and in [15] was “inactive” throughout. Besides, the result in [10] was inactive.

As to `C=CCc1cc(OC)c(O)c(C(=O)NCCO)c1`, the Potency result in [1], in assay [2], in [3], in [4], in assay [5] and in assay [6] was “inactive” throughout. Also, the Potency result in assay [7], in [16], in assay [8], in [9], in [11] and in [13] was “inactive” throughout. Also, the Potency result in assay [14] and in assay [15] was “inactive” throughout. The outcome in assay [10] was inactive.

Regarding `O=C(O)c1cccc(Cl)c1Cl`, the Potency result in assay [1], in assay [2], in [3], in assay [4], in assay [5] and in [6] was “inactive” each time. In addition, the Potency entry in [7], in assay [8], in [9], in assay [11], in assay [12] and in assay [13] was “inactive” throughout. Also, the Potency result in assay [14] is “inactive”. Also, the result in assay [10] was inactive.

For the molecule `Oc1ccccc1C=NCc1ccccc1`, the Potency entry in assay [1], in [3], in assay [4], in assay [5], in assay [6] and in [7] was “inactive” each time. Moreover, the Potency result in assay [16], in [8], in [9], in [11], in assay [12] and in assay [13] was “inactive” throughout. The Potency entry in assay [14] and in assay [15] was “inactive” throughout. The Potency in assay [2] was 34.7 µM (active). Also, the molecule was called inactive in assay [10].

With `CC(C)Nc1nc(N)nc(Cl)n1`, the Potency entry in assay [1], in assay [2], in assay [3], in assay [4], in [5] and in assay [6] was “inactive” each time. In addition, the Potency result in assay [7], in assay [16], in assay [8], in assay [9], in assay [11] and in assay [12] was “inactive” in each case. Moreover, the Potency entry in assay [13], in [14] and in assay [15] was “inactive” each time. In assay [10], the result was inactive.

For `Cc1cn([C@@H]2O[C@H](CO)[C@@H](O)[C@@H]2F)c(=O)[nH]c1=O`, the Potency result in [1], in [2], in [3], in assay [4], in assay [5] and in assay [6] was “inactive” throughout. Also, the Potency entry in assay [7], in assay [16], in assay [8], in [9], in [11] and in assay [13] was “inactive” throughout. Besides, the Potency result in assay [14] and in assay [15] was “inactive” throughout. Further, in assay [10], the result was inactive.

The record behind these values is PubChem BioAssay (Tox21).
